40 compounds from PubChem BioAssay (NCI) can be followed below.

Each structure is given as a SMILES string. The panel holds about 79,000 compounds, 15% with a hit somewhere; the sample as a whole holds those more often. Values without a mark were called inactive. Rule as the data show it: active = growth inhibition above about 70%; inactive = the rest.

The first experiment can be described thus: NCI Yeast Anticancer Drug Screen. Data for the rad50 strain (AID 155).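 Also: 0% = growth of vehicle-only cultures of the same strain.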 The conditions noted are these: S. cerevisiae rad50 strain growth inhibition; at 50.0 µM; active compounds read high. An outline of the steps: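 Yeast carrying a defined DNA repair defect were exposed to test compounds, and growth was compared with vehicle-treated controls to give percent inhibition.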
`Cc1cc(=O)c2cc3ccc4cccc5ccc(c2[nH]1)c3c45`: the growth inhibition is -12.6%.
Consider `CCC1CC(=O)NC(=O)NC1=O` (stereo not given), for which the growth inhibition was -4.6%.
Same read-out and setting: in the case of `Cc1c(-c2ccccc2)[nH]n(C2=NCCN2)c1=O` it was 10.8%; in that of `CC(C)OP(=O)(OC(C)C)C1C(P(=O)(OC(C)C)OC(C)C)C(F)(F)C1(F)F` (stereo not given), 11.4%.
Take `COC(=O)CN(c1c(C)cc(C)c(N)c1C)S(=O)(=O)c1ccccc1`: the growth inhibition was 0.2%.
Still for that read-out and setting: with `O=S(=O)(Oc1cccc2ccccc12)c1ccc(Br)cc1` the figure was 3.15%; with `COC(=O)C1(C2CCc3cc(OC)ccc3C2=O)NC(=S)NC(=O)C1C#N` (stereo not given), -2.8%.
On the same count and under the same terms, in the case of `O=C1O/C(=C(\Br)c2ccc([N+](=O)[O-])cc2)c2ccccc21` it was 30.4%; in that of `Cn1nnc2c(C(N)=O)ncn2c1=O`, -11.4%.
Still for that read-out and setting: with `N#Cc1c(-c2ccccc2)cn2c1[nH]c(=O)c1ccccc12` the figure was 4%; with `O=C1OC(c2ccc(Cl)cc2)=N/C1=C\c1c(Cl)cccc1Cl`, 6.9%.
Consider `C=CSC(=S)Sc1ccccc1`, for which the growth inhibition is 25.6%.
For `CCC[n+]1cccc(C#N)c1`, the growth inhibition was 6.15%.
Same read-out and setting: with `CC1(C)C(c2ccccc2)C12CCC1(C2=O)C(c2ccccc2)C1(C)C` (stereo not given) the figure was -41.8%; with `CC(O)(c1ccccc1)C1CC1c1ccccc1` (stereo not given), 29.9%; with `CCC(=O)N1NC(=O)C(CC)(CC)C1=O`, -1.95%.
As to `CCOC(=O)C1=C(Nc2ccc(Cl)c(Cl)c2)OC/C1=N\NC(=O)Cc1ccccc1`, the growth inhibition is -49.8%.
Same read-out and setting: with `COC(=O)C(=O)C1CCc2c(C(=O)OC)nc3[nH]n(-c4ccccc4)c(=O)c3c21` (stereo not given) the figure was 12.1%.
On the same count and under the same terms, in the case of `Cc1cc2n(n1)C(=O)CC(=O)C2` it was 8.4%; in that of `O=[N+]([O-])c1ccc(Nc2ccccc2)c2nonc12`, -22.2%; in that of `CCC(CC)C(=O)OCCOc1ccccc1`, 0.9%.
Consider `c1ccc(CCN(CCc2ccccn2)CCc2ccccn2)nc1`, for which the growth inhibition was -5.85%.
Same read-out and setting: with `COC(=O)CCC(=O)CC(=O)C1=NS(=O)(=O)c2nc(S(N)(=O)=O)c(Cl)cc2N1` the figure was -5.3%; with `O=c1[nH]c(=O)n(C2CC(O)C(CO)O2)cc1C#Cc1ccc(C(F)(F)F)cc1` (stereo not given), 13.1%; with `O=c1c2n(c(=O)c3n1CCC=3)CCC=2`, -2.5%.
As for `CCCC(=O)OCc1ccc(Cl)cc1Cl`, the growth inhibition was 31.6%.
Still for that read-out and setting: with `CC(=O)n1ccc(=O)[nH]c1=O` the figure was 8.9%.
The same measure, in the same setting: with `CCOC(=O)/C(C#N)=C/c1ccc(Cl)cc1` the figure was -5.3%; with `COc1ccc(CSc2n[nH]c(=O)[nH]c2=S)cc1`, 14.8%; with `CCOC(OCC)C(N)=O`, 2.75%.
On the same count and under the same terms, with `CCCCCOc1ccc(C2=C(c3ccccc3)C(=O)C(c3ccccc3)=C2c2ccccc2)cc1` the figure was 40.4%; with `c1cnn([B-]2(n3cccn3)n3ccc[n+]3[B-](n3cccn3)(n3cccn3)n3ccc[n+]32)c1`, 0.85%.
For the compound `CC(=O)NC1C(SC(=O)NCCCl)OC(COC(C)=O)C(OC(C)=O)C1OC(C)=O` (stereo not given), the growth inhibition is -7.75%.
The same measure, in the same setting: with `Nc1nc(SCCc2ccccc2)c2[nH]cnc2n1` the figure was -2.35%; with `CC(=O)N(C(=O)CC(=O)NN)c1ccc(Cl)cc1`, -19.1%; with `Cc1ccc(CCn2cnc3c(N(CCO)CCO)ncnc32)cc1`, -8.45%.
On the same count and under the same terms, with `CCCNC(=O)Nc1ccccc1OCC` the figure was -3.6%; with `CC1(CO)CSC(Nc2ccc(F)cc2)=N1` (stereo not given), -7.4%; with `NC(=O)COc1c(Br)cc(Br)cc1Br`, -1.55%.
Still for that read-out and setting: with `O=c1c2c(c(=O)c(=O)c1=O)Nc1ccccc1N2` the figure was 22.2%.

The next experiment is described as follows: NCI Yeast Anticancer Drug Screen. Data for the mec2-1 strain (AID 157). Conditions: S. cerevisiae mec2-1 strain, at 50.0 µM, active compounds read high. An outline of the steps: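 Strain: mec2-1 (DNA repair/cell cycle alteration). Compound exposure, then growth measured; inhibition expressed relative to vehicle.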
As for `Cc1cc(=O)c2cc3ccc4cccc5ccc(c2[nH]1)c3c45`, the growth inhibition was -8.35%.
In the case of `CCC1CC(=O)NC(=O)NC1=O` (stereo not given), the growth inhibition was 30.8%.
Same read-out and setting: with `Cc1c(-c2ccccc2)[nH]n(C2=NCCN2)c1=O` the figure was 7.45%; with `CC(C)OP(=O)(OC(C)C)C1C(P(=O)(OC(C)C)OC(C)C)C(F)(F)C1(F)F` (stereo not given), 10.9%.
As to `COC(=O)CN(c1c(C)cc(C)c(N)c1C)S(=O)(=O)c1ccccc1`, the growth inhibition was 15.9%.
Regarding `O=S(=O)(Oc1cccc2ccccc12)c1ccc(Br)cc1`, the growth inhibition is -13.4%.
`COC(=O)C1(C2CCc3cc(OC)ccc3C2=O)NC(=S)NC(=O)C1C#N` (stereo not given): the growth inhibition was -4.45%.
On to `O=C1O/C(=C(\Br)c2ccc([N+](=O)[O-])cc2)c2ccccc21`, for which the growth inhibition was -27.4%.
Turning to `Cn1nnc2c(C(N)=O)ncn2c1=O`, the growth inhibition is -18.5%.
On to `N#Cc1c(-c2ccccc2)cn2c1[nH]c(=O)c1ccccc12`, for which the growth inhibition was -6.65%.
Take `O=C1OC(c2ccc(Cl)cc2)=N/C1=C\c1c(Cl)cccc1Cl`: the growth inhibition is -1.3%.
Still for that read-out and setting: in the case of `C=CSC(=S)Sc1ccccc1` it was 28.4%.
On the same count and under the same terms, with `CCC[n+]1cccc(C#N)c1` the figure was 5.4%.
Same read-out and setting: with `CC1(C)C(c2ccccc2)C12CCC1(C2=O)C(c2ccccc2)C1(C)C` (stereo not given) the figure was -27.8%; with `CC(O)(c1ccccc1)C1CC1c1ccccc1` (stereo not given), -3.5%; with `CCC(=O)N1NC(=O)C(CC)(CC)C1=O`, -26.2%.
For `CCOC(=O)C1=C(Nc2ccc(Cl)c(Cl)c2)OC/C1=N\NC(=O)Cc1ccccc1`, the growth inhibition is -22%.
With `COC(=O)C(=O)C1CCc2c(C(=O)OC)nc3[nH]n(-c4ccccc4)c(=O)c3c21` (stereo not given), the growth inhibition was -14.3%.
The same measure, in the same setting: in the case of `Cc1cc2n(n1)C(=O)CC(=O)C2` it was 1%; in that of `O=[N+]([O-])c1ccc(Nc2ccccc2)c2nonc12`, 4.45%; in that of `CCC(CC)C(=O)OCCOc1ccccc1`, -0.25%.
Still for that read-out and setting: in the case of `c1ccc(CCN(CCc2ccccn2)CCc2ccccn2)nc1` it was -13.6%.
For the compound `COC(=O)CCC(=O)CC(=O)C1=NS(=O)(=O)c2nc(S(N)(=O)=O)c(Cl)cc2N1`, the growth inhibition was 6.7%.
Still for that read-out and setting: with `O=c1[nH]c(=O)n(C2CC(O)C(CO)O2)cc1C#Cc1ccc(C(F)(F)F)cc1` (stereo not given) the figure was -3.4%; with `O=c1c2n(c(=O)c3n1CCC=3)CCC=2`, -13.5%; with `CCCC(=O)OCc1ccc(Cl)cc1Cl`, 13.3%.
On the same count and under the same terms, with `CC(=O)n1ccc(=O)[nH]c1=O` the figure was 0.2%; with `CCOC(=O)/C(C#N)=C/c1ccc(Cl)cc1`, -11.7%; with `COc1ccc(CSc2n[nH]c(=O)[nH]c2=S)cc1`, -4.45%.
Consider `CCOC(OCC)C(N)=O`, for which the growth inhibition is -12.1%.
On the same count and under the same terms, with `CCCCCOc1ccc(C2=C(c3ccccc3)C(=O)C(c3ccccc3)=C2c2ccccc2)cc1` the figure was 12.3%.
Same read-out and setting: in the case of `c1cnn([B-]2(n3cccn3)n3ccc[n+]3[B-](n3cccn3)(n3cccn3)n3ccc[n+]32)c1` it was -11.6%.
On the same count and under the same terms, with `CC(=O)NC1C(SC(=O)NCCCl)OC(COC(C)=O)C(OC(C)=O)C1OC(C)=O` (stereo not given) the figure was -8.6%; with `Nc1nc(SCCc2ccccc2)c2[nH]cnc2n1`, -4.35%.
Consider `CC(=O)N(C(=O)CC(=O)NN)c1ccc(Cl)cc1`, for which the growth inhibition is -21.3%.
Same read-out and setting: with `Cc1ccc(CCn2cnc3c(N(CCO)CCO)ncnc32)cc1` the figure was 23.8%; with `CCCNC(=O)Nc1ccccc1OCC`, -5.55%; with `CC1(CO)CSC(Nc2ccc(F)cc2)=N1` (stereo not given), -11.1%.
Same read-out and setting: in the case of `NC(=O)COc1c(Br)cc(Br)cc1Br` it was 6.65%.
Still for that read-out and setting: with `O=c1c2c(c(=O)c(=O)c1=O)Nc1ccccc1N2` the figure was -6.15%.
